# In the supplement of paper PMC5641865, “A screen for kinase inhibitors identifies antimicrobial imidazopyridine aminofurazans as specific inhibitors of the Listeria monocytogenes PASTA kinase PrkA” (The Journal of Biological Chemistry, 2017):
# ± gives the standard deviation of the averaged measurements.
# Tested on: Listeria monocytogenes 10403S
# Assay: growth inhibition relative to ceftriaxone-alone control; higher = stronger potentiation of ceftriaxone growth inhibition
# Settings: 10 µM; ceftriaxone 1 ug/ml; 12 h
# 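Note: End-point A600 read in BHI broth at 37 °C with 2% DMSO, inhibition computed as (1 − OD with compound plus ceftriaxone ÷ OD with ceftriaxone only) × 100.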
row,Compound,growth inhibition
1,Fc1cccc(COc2ccc(Nc3ncnc4cc(-c5ccc[nH]5)sc34)cc2Cl)c1,7.47 ± 4%
2,CC(C)c1ccc(-c2cc(-c3c[nH]nc3-c3ccccn3)ccn2)cc1,-6.81 ± 3%
3,CCn1c(-c2nonc2N)nc2cnc(Oc3cccc(NC(=O)c4ccc(N(C)C)cc4)c3)cc21,-5.93 ± 1.5%
4,COc1cccc(-n2ncc3c(N/N=C/c4ccc(C)cc4)ncnc32)c1,-9.19 ± 0.67%
5,NC(=O)c1sc(-n2cnc3cc(C(F)(F)F)ccc32)cc1OCc1ccccc1Br,-7.84 ± 1.8%
6,Clc1ccc(-c2nn3ncccc3c2-c2ccnc(Nc3ccccc3)n2)cc1,-7.12 ± 3.8%
7,NC1(Cc2ccc(Cl)cc2)CCN(c2ncnc3[nH]ccc23)CC1,35 ± 20%
8,CCCCCCCCCCCCc1ccc(S(=O)(=O)Nc2nncs2)cc1,93.5 ± 11%
9,COc1ccc(-c2nn3ncccc3c2-c2ccnc(Nc3ccc(Cl)c(C(F)(F)F)c3)n2)cc1,-8.69 ± 0.94%
10,CC1=C(C(=O)Nc2ccc3[nH]ncc3c2)C(c2ccc3ccccc3c2)CC(=O)N1 (stereo not drawn),11.5 ± 2.3%
11,Cc1cccc(-c2[nH]c(C(C)(C)C)nc2-c2ccc3nccnc3c2)n1,9.73 ± 13%
12,O=S(=O)(CCOCc1ccc(-c2ccc3ncnc(Nc4ccc(OCc5cccc(F)c5)c(Cl)c4)c3c2)o1)c1ccccc1,-11.6 ± 11%
13,Nc1nonc1-c1nc2cnccc2n1C1CCCCC1,12.4 ± 3.9%
14,NS(=O)(=O)c1cccc(Nc2cc(-c3ccc(F)cc3)n[nH]2)c1,-5.13 ± 10%
15,CNC(=O)c1cc(Oc2ccc(NC(=O)Nc3ccc(Cl)c(C(F)(F)F)c3)cc2)ccn1 [Sorafenib (Nexavar)],98.7 ± 1.8%
16,Nc1nccc(C#Cc2cncnc2Nc2ccc(OCc3cccc(F)c3)c(Cl)c2)n1,8.9975 ± 0.0066%
17,Cc1cc(O)cc(C)c1/C=C/c1cncc(C(=O)N(C)C)c1,-3.75 ± 3.3%
18,N#Cc1ccc(Oc2nccc(-c3c(-c4ccc(F)cc4)ncn3C3CCNCC3)n2)cc1,-15.2 ± 18%
19,Nc1nc(-c2ccccn2)c(-c2ccc3ncccc3n2)s1,0.104 ± 3%

row,Compound,growth inhibition
1,NS(=O)(=O)c1cccc(-c2cc3ccncc3cc2OCc2ccccc2)c1,8.53 ± 3.9%
2,NC(=O)c1sc(-n2cnc3ccc(C(F)(F)F)cc32)cc1OCc1ccccc1Br,-2.79 ± 1.9%
3,NC(=O)c1ccc(Oc2nccc(-c3c(-c4ccc(F)cc4)ncn3C3CCNCC3)n2)cc1,-2.66 ± 0.33%
4,COc1cc2ncnc(Nc3ccc4c(cnn4Cc4ccccc4)c3)c2cc1OC,-12.1 ± 18%
5,CCc1cc2c(cc1N1CCC(N3CCOCC3)CC1)C(C)(C)c1[nH]c3cc(C#N)ccc3c1C2=O,-2.85 ± 9.2%
6,NCc1ccc(-n2c(-c3nonc3N)nc3cnccc32)cc1,-4.5 ± 3.6%
7,[O-][S+]1CCN(Cc2ccc(-c3ccc4ncnc(Nc5ccc(OCc6ccccc6)c(F)c5)c4c3)o2)CC1,2.23 ± 7.9%
8,N#Cc1c(NC(=O)c2cccc3ccccc23)sc2c1CCCC2,-6.35 ± 1.2%
9,O=C(NOCC1CC1)c1ccc(F)c(F)c1Nc1ccc(I)cc1Cl,8.54 ± 25%
10,COc1cc(Nc2ncc(-c3ccccc3)o2)cc(OC)c1OC,1.14 ± 0.11%
11,COc1cc2ncn(-c3cc(OCCc4ccccc4)c(C(N)=O)s3)c2cc1OC,-4.76 ± 1.4%
12,CCc1cccc(CC)c1/C=C/c1cncc(C(=O)NC)c1,14.6 ± 2.7%
13,CCc1cccc(NC(=O)Nc2ccc(Oc3ccc4nc(NC(=O)OC)[nH]c4c3)cc2)c1,9.75 ± 3.1%
14,O=C1NC(=O)/C(=C\c2ccc3nccnc3c2)S1,13.5 ± 10%
15,O=C(O)c1ccc(Nc2ncc3c(n2)-c2ccc(Cl)cc2C(c2c(F)cccc2F)=NC3)cc1,91.3 ± 3.5%
16,CC(=O)NCc1cccc(C#Cc2cncnc2Nc2ccc(OCc3cccc(F)c3)c(Cl)c2)c1,-1.26 ± 2.3%
17,N#CCNC(=O)c1ccc(-c2ccnc(Nc3ccc(N4CCOCC4)cc3)n2)cc1,33 ± 13%
18,O=C(Nc1cccc(Cl)c1)Nc1ncc(CCNc2ncnc3ccsc23)s1,94.4 ± 2%
19,O=C(NOCC(O)CO)c1cc(Br)c(F)c(F)c1Nc1ccc(I)cc1F (stereo not drawn),100 ± 5.2%
